Measured potencies and affinities stand elsewhere. Calls of active or inactive are those of the source.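 Rule for the calls: active = compounds whose fitted half-maximal effective concentration for blocking dye efflux is below 100 µM; inactive = the rest.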
The compounds below were run against Benomyl/methotrexate resistance protein (Candida albicans) (UniProt P28873) (assay: CaMdr1 efflux pump inhibitor potency, dose response, singleplex, Cherry Pick2 set (AID 623992)). Conditions: S. cerevisiae AD/CaMDR1, Nile Red efflux, flow cytometry; series mostly up to 100 µM.
Sequence of Benomyl/methotrexate resistance protein (Candida albicans) (P28873 whole entry, looked up): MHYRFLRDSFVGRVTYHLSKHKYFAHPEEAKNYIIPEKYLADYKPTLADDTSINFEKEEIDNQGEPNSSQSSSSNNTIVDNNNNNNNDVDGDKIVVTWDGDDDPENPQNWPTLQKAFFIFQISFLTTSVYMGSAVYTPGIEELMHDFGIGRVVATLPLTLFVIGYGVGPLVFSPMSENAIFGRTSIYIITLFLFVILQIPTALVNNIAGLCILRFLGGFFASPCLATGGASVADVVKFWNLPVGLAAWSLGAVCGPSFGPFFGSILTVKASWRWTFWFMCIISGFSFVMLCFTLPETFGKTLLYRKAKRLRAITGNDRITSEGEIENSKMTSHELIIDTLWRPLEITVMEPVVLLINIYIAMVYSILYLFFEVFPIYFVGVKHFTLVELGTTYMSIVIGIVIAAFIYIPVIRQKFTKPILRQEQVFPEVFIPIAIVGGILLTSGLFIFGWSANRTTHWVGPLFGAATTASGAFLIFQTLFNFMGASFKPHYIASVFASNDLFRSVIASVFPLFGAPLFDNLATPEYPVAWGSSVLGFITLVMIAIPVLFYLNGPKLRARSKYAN

outcome, inactive:
COc1ccc(OC)c2sc(NC(=O)c3ccc(Br)s3)nc12, COc1ccc(C(=O)OCCc2ccc(O)cc2)cc1, O=C(Nc1ccccc1)C1=C[C@@H](c2ccc(C(F)(F)F)cc2)C[C@@H](OCCCCO)O1, Cc1ccc(O)c(C(=O)c2cnc3c(c2)CN(CCC(C)C)C(=O)N3)c1, NS(=O)(=O)c1ccc(N2N=C(c3ccccc3)CC2c2ccc(Br)cc2)cc1 (stereo unspecified), O=C(NC1CCCc2c1cnn2-c1ccccc1F)c1ccccn1 (stereo unspecified), O=C(C[n+]1cc(-c2ccccc2)n2c1CCC2)N1c2ccccc2Sc2ccccc21, O=C(C[n+]1cc(-c2ccc(Cl)cc2)n2c1CCC2)N1c2ccccc2Sc2ccccc21, Cc1ccc2sc(N(CCCN(C)C)C(=O)c3ccc(Br)s3)nc2c1C, O=C(Nc1ccccc1)C1=C[C@@H](c2ccc(Br)cc2)C[C@@H](OCCCCO)O1, COc1ccc(-c2sc3ccccc3c2-c2ccc(OCCN(C)C)cc2)cc1, O=C(NCCC1=CCCCC1)C1CCC(CNc2nc(=S)[nH]c3ccccc23)CC1 (stereo unspecified), NC1=NC[C@@H](Cc2ccc(O)cc2)N1CCCCC1CCCCC1, O=C(NCCc1ccc(Cl)cc1)C1CCC(CNc2nc(=S)[nH]c3ccccc23)CC1 (stereo unspecified), COc1ccc(C2CC(c3ccccc3C(F)(F)F)=NN2c2ccc(S(N)(=O)=O)cc2)cc1 (stereo unspecified), Cc1ccc(C2CC(c3ccccc3)=NN2c2ccc(S(N)(=O)=O)cc2)cc1 (stereo unspecified), Cc1cc(C(=O)NC2CC(C)(C)Cc3c2cnn3-c2ccc(F)cc2)no1 (stereo unspecified), N#CC(C(=O)NCc1ccccc1)c1nc2ccccc2nc1N1CCCC1 (stereo unspecified), Cc1ccc(C)c(N2CCN(C(=O)C3CCCN(c4ncnc5c4nc4n5CCCCC4)C3)CC2)c1 (stereo unspecified), NS(=O)(=O)c1ccc(N2N=C(c3ccccc3)CC2c2ccccc2)cc1 (stereo unspecified), C[C@H](CO)N1C[C@H](C)[C@@H](CN(C)S(=O)(=O)c2ccccc2)Oc2c(NC(=O)Nc3ccccc3)cccc2C1=O, Cc1ccc(N2CCN(C(=O)C3CCCN(c4ncnc5c4nc4n5CCCCC4)C3)CC2)c(C)c1 (stereo unspecified), COc1ccc2c(c1)OC[C@H]1[C@H]2N2C(=O)c3ccc(C)cc3NC(=O)[C@@]2(C)[C@H]1c1ccccc1, CC(C)C(=O)N1CCC2(CC1)Oc1ccc(Cl)cc1C(=O)C21CC(c2ccc(Cl)cc2)=NO1 (stereo unspecified), Cc1ccc(CN2C(=O)C(CC(C)C)Nc3ncnc(N4CCN(c5ccccc5)CC4)c32)cc1 (stereo unspecified), COc1cc(OC)c2ccc(=O)oc2c1C(CCN1CCCCC1)c1ccc(N(C)C)cc1 (stereo unspecified), O=C(C1CCCN(c2ncnc3c2nc2n3CCCCC2)C1)N1CCN(c2ccccc2)CC1 (stereo unspecified), CC(C)C(=O)N1CCN(c2ccccc2NC(=O)c2ccc3c(c2)OCCO3)CC1, O=C(c1ccoc1)N1CCC2(CC1)Oc1ccc(F)cc1C(=O)C21CC(c2ccc(Cl)cc2)=NO1 (stereo unspecified), COc1ccc(CNC(=O)C(C#N)c2nc3ccccc3nc2N2CCCC2)cc1 (stereo unspecified), CC1CN(c2nc3ccccc3nc2C(C#N)C(=O)NCc2ccc3c(c2)OCO3)CC(C)O1 (stereo unspecified)

— PubChem BioAssay AID623992 (NMMLSC, 2012)
